According to paper PMC10726135, “HNF4α isoforms regulate the circadian balance between carbohydrate and lipid metabolism in the liver”:
In all, about 18,000 sequences were measured (“log2 normalized intensity”: median about 0.36, highest 2% from about 7.3 on). The entries come from a sample that favours the highest values as a whole.

These sequences were tested against T1, HNF4alpha8 (COS-7 nuclear extract) (Homo sapiens, UniProt P41235-5 1-452) (assay: protein-binding microarray; COS-7 nuclear extract on double-stranded Agilent 4x180k PBM; binding buffer, salt, pH and temperature not given in the material; high values mean tight binding). Details: chain copies: 2; label: 3' end of strand 1 on the slide; dsDNA, one strand shown.
T1 sequence: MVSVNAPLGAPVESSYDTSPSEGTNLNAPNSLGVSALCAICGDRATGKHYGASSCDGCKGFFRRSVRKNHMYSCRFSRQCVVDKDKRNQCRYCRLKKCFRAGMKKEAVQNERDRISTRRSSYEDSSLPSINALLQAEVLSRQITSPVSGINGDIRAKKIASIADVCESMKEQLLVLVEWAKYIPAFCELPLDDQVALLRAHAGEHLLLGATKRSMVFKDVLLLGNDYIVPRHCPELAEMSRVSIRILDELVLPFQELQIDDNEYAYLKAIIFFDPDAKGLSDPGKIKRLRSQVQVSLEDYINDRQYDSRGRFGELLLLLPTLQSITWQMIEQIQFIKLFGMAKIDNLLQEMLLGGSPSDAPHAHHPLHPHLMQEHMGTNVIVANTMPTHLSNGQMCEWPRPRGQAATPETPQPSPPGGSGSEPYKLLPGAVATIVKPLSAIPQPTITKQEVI
How it was run: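 Double-stranded oligonucleotides of ~60 nt, representing ~44,000 test sequences in quadruplicate, made up a custom Agilent SurePrint G3 4x180k array. Nuclear extracts from COS-7 cells transiently transfected by CaPO4 with a human HNF4α isoform expression vector were applied, and bound HNF4α was imaged at 2-µm resolution on an Agilent G2565CA scanner. Binding signal refers to the background-corrected, normalized gProcessedSignal output of Agilent software.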
With “TGAGTATCCAAAGGTCAGTGACAAATGTCAGCCTAGGGAGATTAGAGTATCGGTCGA” the binding signal was 4.51 log2 normalized intensity.
“TGAGACATGAATCCATCCCACCTCACTTATGCCTAGGGAGATTAGAGTATCGGTCGA” gave a binding signal of 1.12 log2 normalized intensity.
Sequence “AGTGTGGGGTGACTGACTTAACCCTTGCCTGCCTAGGGAGATTAGAGTATCGGTCGA” has a binding signal of 2.27 log2 normalized intensity.
“TAATTCTTCTTTGAAAGTTTGGTGGACTTTGCCTAGGGAGATTAGAGTATCGGTCGA” gave a binding signal of 6.91 log2 normalized intensity.
For “TTTTAAATACCTTTTTGGGACTGATAACTTGCCTAGGGAGATTAGAGTATCGGTCGA”, the binding signal was 1.23 log2 normalized intensity.
In the case of “GAGTACTTGGACTTTAACCTTTAGATTACTGCCTAGGGAGATTAGAGTATCGGTCGA”, the binding signal is reported as 7.94 log2 normalized intensity.
“TGTTTGCACTGAGGAATGGAAGGACCTTGGGCCTAGGGAGATTAGAGTATCGGTCGA” was tested, and the binding signal was 2.07 log2 normalized intensity.
With “CTGAACTTTAAACTGGTGTGTCTTGCCTTTGCCTAGGGAGATTAGAGTATCGGTCGA” the binding signal was 2.42 log2 normalized intensity.
In the case of “AGTGTTTCAAAGGAGTGTCTTTCTCCTTGAGCCTAGGGAGATTAGAGTATCGGTCGA”, the binding signal is reported as 1.38 log2 normalized intensity.
For “ACCTTTGCCTTCTTGACATCTCTCTCTGCAGCCTAGGGAGATTAGAGTATCGGTCGA”, the binding signal was -0.0607 log2 normalized intensity.
In the case of “GCCATGGACTGCTGACCTTTGAACCCTGAGGCCTAGGGAGATTAGAGTATCGGTCGA”, the binding signal is reported as 10.3 log2 normalized intensity.
Work on “AGTTCAATTTCCAACAAATGAAACTAAAGGGCCTAGGGAGATTAGAGTATCGGTCGA” yielded a binding signal of -0.972 log2 normalized intensity.
Work on “AAAGTTTCCTCTCCTGCCCTACTCCCTTAAGCCTAGGGAGATTAGAGTATCGGTCGA” yielded a binding signal of 2.63 log2 normalized intensity.
“GGCCAGGTGGGCTGCTCCCAGTGCCCTTTGGCCTAGGGAGATTAGAGTATCGGTCGA” showed a binding signal of 4.47 log2 normalized intensity.
Work on “ATCCTTCTTGACCAGGCAAGCTTGACCTTTGCCTAGGGAGATTAGAGTATCGGTCGA” yielded a binding signal of 7.77 log2 normalized intensity.
Work on “TGTGATGTGAAGAGTGTGGACTTTCACCTCGCCTAGGGAGATTAGAGTATCGGTCGA” yielded a binding signal of 8.92 log2 normalized intensity.
“TTCATTGCACTTTGCCCTCTCTTCAGCACCGCCTAGGGAGATTAGAGTATCGGTCGA” gave a binding signal of 6.34 log2 normalized intensity.
Work on “GACAAAGGTCATTCATGTGCAGGTTGGAATGCCTAGGGAGATTAGAGTATCGGTCGA” yielded a binding signal of 3.11 log2 normalized intensity.
“AGCAATGTTTCTTGTCCAGGGACTTTGAACGCCTAGGGAGATTAGAGTATCGGTCGA” was tested, and the binding signal was 6.55 log2 normalized intensity.
“AGTGGTTTAAAAACTTATCTTGTGACCTTTGCCTAGGGAGATTAGAGTATCGGTCGA” gave a binding signal of 7.47 log2 normalized intensity.
“TTATGCAGACCTTTGCCCTTTGTTTACATAGCCTAGGGAGATTAGAGTATCGGTCGA” gave a binding signal of 5.95 log2 normalized intensity.
“GGTTGTAAAATGAGGTCAGCATGGTGGGAGGCCTAGGGAGATTAGAGTATCGGTCGA” showed a binding signal of 1.04 log2 normalized intensity.
In the case of “AACTCTCAGTTTGGCTCTTATGTCCCTCCTGCCTAGGGAGATTAGAGTATCGGTCGA”, the binding signal is reported as 0.947 log2 normalized intensity.
Sequence “TCAGATGAGACTTTGGACTTTTGAACTAAGGCCTAGGGAGATTAGAGTATCGGTCGA” has a binding signal of 7.23 log2 normalized intensity.
“ACTTTGACCTTGTTTTCAATGACTACCTGTGCCTAGGGAGATTAGAGTATCGGTCGA” gave a binding signal of 2.13 log2 normalized intensity.
Work on “CCTGCATATCCTGACTGCTGACCTTTAAGCGCCTAGGGAGATTAGAGTATCGGTCGA” yielded a binding signal of 5.56 log2 normalized intensity.
With “TTTGGAGTTTGACCTGGAGCCAGGGCCTTTGCCTAGGGAGATTAGAGTATCGGTCGA” the binding signal was 3.92 log2 normalized intensity.
“AGGGAATTTCTAGGTTTGATCTTTGCCCTAGCCTAGGGAGATTAGAGTATCGGTCGA” was tested, and the binding signal was 7.66 log2 normalized intensity.
“CCTGCCTCTCCTCTGAGCTTCATCCTGACCGCCTAGGGAGATTAGAGTATCGGTCGA” showed a binding signal of 1.7 log2 normalized intensity.
“CAACTGACATCTGGAAATGTTTGTAGGGACGCCTAGGGAGATTAGAGTATCGGTCGA” was tested, and the binding signal was 0.67 log2 normalized intensity.
Sequence “AATCGACCTTTAGCACCGTAAGAGAGTATTGCCTAGGGAGATTAGAGTATCGGTCGA” has a binding signal of 4.63 log2 normalized intensity.
For “CACAAAAAGGCTGTCACACTTGCCCTTTGCGCCTAGGGAGATTAGAGTATCGGTCGA”, the binding signal was 5.42 log2 normalized intensity.
“ATCAGAGCTGGATGTGAGTTATGACTACTTGCCTAGGGAGATTAGAGTATCGGTCGA” showed a binding signal of 0.62 log2 normalized intensity.
“GGAATGAGCAGGAACCTTGTGGTGGTGAAAGCCTAGGGAGATTAGAGTATCGGTCGA” was tested, and the binding signal was 0.216 log2 normalized intensity.
“ACACCTTTTCTAGCTGAGTTGACCTGTGTTGCCTAGGGAGATTAGAGTATCGGTCGA” showed a binding signal of 4.51 log2 normalized intensity.
“GGACTGTGACCCCACCTCTCAGACAGAGCTGCCTAGGGAGATTAGAGTATCGGTCGA” gave a binding signal of 3.8 log2 normalized intensity.
For “TGACCTTGCAGTGGCAAGGCAAAAGAGACAGCCTAGGGAGATTAGAGTATCGGTCGA”, the binding signal was 0.892 log2 normalized intensity.
“AGATCTGGATATGCCTGGGGTTCCAGTTACGCCTAGGGAGATTAGAGTATCGGTCGA” showed a binding signal of 0.546 log2 normalized intensity.
Sequence “GTATTAACATGTAAATATGACCTTTGCTTTGCCTAGGGAGATTAGAGTATCGGTCGA” has a binding signal of 7.1 log2 normalized intensity.
“CTCATGTGGTCCTAAAATTGACCTTTGATCGCCTAGGGAGATTAGAGTATCGGTCGA” showed a binding signal of 11 log2 normalized intensity.
Sequence “TGCCCTATGTCCTCCAGCTCTTGGGGAACAGCCTAGGGAGATTAGAGTATCGGTCGA” has a binding signal of 0.218 log2 normalized intensity.
In the case of “AAAGAGCCATGGACTGCTGACCTTTGAACCGCCTAGGGAGATTAGAGTATCGGTCGA”, the binding signal is reported as 9.59 log2 normalized intensity.
Work on “AAAGATGTTTAAATAGTGATAATGGATGGCGCCTAGGGAGATTAGAGTATCGGTCGA” yielded a binding signal of 0.702 log2 normalized intensity.
